The results in this text go back to PubChem BioAssay (EPA / NIEHS).

SMILES strings stand for the structures. Records with an inconclusive call do not appear. The source made the active and inactive calls. Rule for the calls, unless noted: active = hit-call score of the fitted dose curve at least 0.9, where 1 is the maximum; inactive = score below 0.9.

Test [1] is described as follows: CCTE_Padilla_ZF_Score.Swim_bladder: CCTE's 144 Hour Post-fertilization zebrafish Assay Score for Swim Bladder Malformation, Padilla Lab (AID 2284408). The procedure, abridged:
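Wild-type zebrafish embryos, one per well in 10% Hanks', dosed at 6–8 hpf, sealed, reared at 26C and rinsed at 5 dpf. Blinded assessors scored uninflated swim bladder by stereomicroscopy at 6 dpf, relative to DMSO.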

The nature of test [2]: CCTE_Padilla_ZF_Score.Position: CCTE's 144 Hour Post-fertilization zebrafish Assay Score for Position, Padilla Lab (AID 2284409). A digest of the protocol:
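Wild-type zebrafish embryos (with chorions) exposed singly from 6–8 hpf in sealed wells of Hanks' solution at 26C, rinsed at 5 dpf. At 6 dpf, blinded assessors scored abnormal water-column position by brightfield stereomicroscopy, relative to DMSO.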

Test [3] in a line: CCTE_Padilla_ZF_Score.Living: CCTE's 144 Hour Post-fertilization zebrafish Assay Score for Viability, Padilla Lab (AID 2284410).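 Note: larval death at 6 dpf judged by absent heartbeat or coagulation.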 The method, then: CCTE_Padilla_ZF_Phenotype_Score is a whole embryo, multiplexed assay using zebrafish ova exposed for 144 hours post fertilization on a 96-well plate.CCTE_Padilla_ZF_Score.Living is one of one assay component(s) measured or calculated from the CCTE_Padilla_ZF_Phenotype_Score assay. It is designed to make measurements of zebrafish development as detected with brightfield microscopy of developing zebrafish embryos.Data from the assay component CCTE_Padilla_ZF_Score.Living was analyzed into 1 assay endpoints. This assay endpoint, CCTE_Padilla_ZF_Score.Living, was analyzed in the positive analysis fitting direction relative to DMSO as the negative control and baseline of activity. Using a type of viability reporter, gain-of-signal activity can be used to understand changes in developmentals as they relate to the whole embryo. To generalize the intended target to other relatable targets, this assay endpoint is annotated to the zebrafish development intended target family, where the subfamily is embryonic mortality.
Zebrafish husbandry: Wild type adult zebrafish (Danio rerio; undefined outbred stock obtained from Aquatic Research Organisms, Hampton, NH, 03842) were housed in an AAALAC-approved animal facility at 28C with a 14:10 h light: dark cycle (lights on at 08:30 h). Adult fish (2-3 females per male; density = 15-20 adults per tank) were kept in one of several 9-liter (L) flow-through colony tanks (Aquaneering Inc., San Diego, CA). All adults in a colony tank were placed in a 2 L (static) breeding tank (Aquatic Habitats, Apopka, FL) one hour prior to light onset. Typically, adults from two to three colony tanks were mated on the same day. Two hours after light onset the adults were returned to the colony tank. All embryos were gathered from each breeder tank, pooled, and placed in a 28C water bath for 2 h, followed by two washes with 0.06% bleach (v/v) in 10% Hanks' Balanced Salt Solution (13.7 mM NaCl 0.54 mM KCl, 25 uM Na2HPO4, 130 uM CaCl2 100 um MgSO4 and 420 um NaHCO3,), hereafter referred to as Hanks' solution, for 5 min in order to remove any residual bacteria or fungi. Immediately following washing, the embryos were examined, and healthy embryos were separated from dead or unfertilized eggs and moved into fresh Hanks'. Chemical exposures: Zebrafish embryos were exposed in 96-well plates. Between 6- and 8-hours post fertilization (hpf), healthy embryos (with chorions) were transferred, one embryo per well, into 96 well (0.5 mL) microtiter plates (Cell Culture-Treated, Flat-Bottom Microplate 96 well [Corning Costar, Kennebunk, ME; Cat 09-761-145]) filled with 200 uL of Hanks' solution. A random number generator was used to assign the order in which the rows of embryos were plated in 96 well plates each week. After plating, the embryos were dosed with 0.8 uL of the chemical dosing solution then immediately sealed with AlumaSeal II (Excel Scientific Inc, Victorville, CA) to prevent volatilization of the chemicals, and then placed in a leakproof secondary container. These containers were placed in an incubator maintained on a 14:10 h light: dark cycle at 26C for rearing. On 5 dpf, live larvae were gently moved out of the plate with test chemicals and into a new 96 well mesh plate (Millipore Corp., Bedford, MA) with just the Hanks' solution. Once within the mesh well plate, the animals were rinsed with 400 uL of fresh Hanks' three times, and then the plates were covered with a non-adhesive material (Microseal A, BioRad, Hercules, CA), plate lid added, and then plate sides wrapped in Parafilm (PM992, Bermis Company, Neenah, WI), and returned to the incubator. […]

Test [4] in a line: CCTE_Padilla_ZF_Score.General: CCTE's 144 Hour Post-fertilization zebrafish Assay Score for General Malformation, Padilla Lab (AID 2284411). A digest of the protocol: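 Wild-type zebrafish embryos were plated singly at 6-8 hpf in 10% Hanks' and exposed in sealed wells at 26C until rinsed on 5 dpf. At 6 dpf two blinded assessors scored mortality, hatching and malformations by stereomicroscopy; gain-of-signal versus DMSO.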

Test [5] can be described thus: CCTE_Padilla_ZF_Score.Tail: CCTE's 144 Hour Post-fertilization zebrafish Assay Score for Tail Malformation, Padilla Lab (AID 2284414). The procedure, abridged: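 Wild-type zebrafish embryos, one per well in 200 uL 10% Hanks', dosed at 6-8 hpf, sealed, and kept at 26 C on a 14:10 h light cycle. Chemical was rinsed out at 5 dpf. Blinded brightfield scoring of tail defects followed at 6 dpf.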

Test [6] in a line: CCTE_Padilla_ZF_Score.Blood_pooling: CCTE's 144 Hour Post-fertilization zebrafish Assay Score for Blood Pooling, Padilla Lab (AID 2284415). A digest of the protocol:
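Wild-type outbred zebrafish embryos, one per well in 10% Hanks', exposed from 6–8 hpf in sealed plates at 26C on 14:10 h light:dark, rinsed at 5 dpf. Blinded stereomicroscope scoring of blood pooling at 6 dpf; gain-of-signal versus DMSO.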

A short description of test [7]: CCTE_Padilla_ZF_Score.Any: CCTE's 144 Hour Post-fertilization zebrafish Assay Score for Any Mortality or Malformation, Padilla Lab (AID 2284416). The procedure, abridged: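 Wild-type zebrafish embryos with chorions, one per well in 10% Hanks' from 6–8 hpf, dosed in sealed plates at 26 C, 14:10 h light:dark; rinsed at 5 dpf; blinded scoring at 6 dpf for death or malformation, versus DMSO.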

Test [8] deals with SRY-box transcription factor 17 (SOX17) Protein Expression, Deisenroth Lab, SOX17 (gene 64321). The test can be described thus: CCTE_Deisenroth_DEVTOX-GLR_Endo_SOX17: CCTE's DevTox GLR-Endo Assay Evaluation of SRY-box transcription factor 17 (SOX17) Protein Expression, Deisenroth Lab (AID 2284413). The method, then: CCTE_Deisenroth_DEVTOX-GLR_Endo assay is a cell-based, multiplex-readout assay that uses RUES2-GLR, a human pluripotent cell line, with measurements taken at 48 hours after chemical dosing in a 384-well microplateCCTE_Deisenroth_DEVTOX-GLR_Endo_SOX17 is 1 of 4 assay components calculated from the CCTE_Deisenroth_DEVTOX-GLR_Endo assay and it measures the percentage of cells in an endoderm state. Using a type of inducible fluorescent protein reporter, gain-of-signal activity can be used to understand changes in gene expression with fluorescent microscopy. The percentage of SOX17+ cells are determined by calculating the number of SOX17+ cells divided by the cell count. To generalize the intended target to other relatable targets, this assay component is annotated to the transcription factor intended target family, where the subfamily is SRY-related HMG-box.Data from the assay component CCTE_Deisenroth_DEVTOX-GLR_Endo_SOX17 was analyzed as 1 assay endpoint. The endpoint is the percent change in SOX17+ cell population relative to the 0.2% DMSO control in the CCTE_Deisenroth_DEVTOX-GLR_Endo assay. This assay endpoint can be referred to as a primary readout since this assay has produced multiple assay endpoints where this one serves as a measure of endoderm differentiation.
All assay protocols are aligned to the DevTox GLR-Endo assay workflow. […]

The test system of test [9] is Brachyury (BRA) Protein Expression, TBXT (gene 6862). The test can be described thus: CCTE_Deisenroth_DEVTOX-GLR_Endo_BRA: CCTE's DevTox GLR-Endo Assay Evaluation of Brachyury (BRA) Protein Expression, Deisenroth Lab (AID 2284417). The procedure, abridged: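 Endpoint is the fraction of BRA reporter-positive cells over total nuclei, corrected by subtracting the 0.2% DMSO value. Chemicals (1 nM - 200 uM, 10 points) were dosed twice during 48 h differentiation of RUES2-GLR cells, read by imaging.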

Test [10] deals with SRY-box transcription factor 2 (SOX2) Protein Expression, Deisenroth Lab, SOX2 (gene 6657). As to the kind of experiment: CCTE_Deisenroth_DEVTOX-GLR_Endo_SOX2: CCTE's DevTox GLR-Endo Assay Evaluation of SRY-box transcription factor 2 (SOX2) Protein Expression, Deisenroth Lab (AID 2284412; active = hit-call score of the fitted dose curve at least 0.9, where 1 is the maximum). The procedure, abridged: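 RUES2-GLR human pluripotent cells were seeded 24 h, then differentiated 48 h with two chemical exposures 24 h apart. Cells were fixed, nuclei stained and imaged by high-content microscopy. Endpoint is %SOX2+ cells over cell count, minus 0.2% DMSO control; 10-point series 1 nM–200 uM.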

For the compound `O=C(O)C(F)(F)C(F)(F)C(F)(F)C(F)(F)C(F)(F)C(F)(F)C(F)(F)C(F)F`, the result in test [1], in test [2], in test [3], in [4], in [5] and in test [6] was inactive. Also, in test [7], the half-maximal activity concentration (AC50) – broadly, the concentration giving half of the maximal activity seen – was 88.5 µM (active).
For `CCOC(=O)CCCCCCCCC(=O)OCC`, in test [4], the compound was called inactive.
With `CCC(=O)OC/C=C(\C)CCC=C(C)C`, the AC50 in [4] was 27.3 µM (active).
Turning to `CC1=CC(C)C(C=O)C(C)C1` (centres undefined) (tested in a mixture with another compound), the call in [4] was inactive.
On to `CCCCCCCCCCCCS`, for which the result in test [4] was inactive.
As for `C=C(F)C(=O)OC(C(F)(F)F)C(F)(F)F`, the compound was classed as inactive in test [1], in [2], in test [3], in [4], in [5] and in [6]. Moreover, in test [7], the result was inactive.
`O=C(O)c1ccccc1O`: the compound was called inactive in test [8] and in [9].
`OCC(F)(OC(F)(F)C(F)(OC(F)(F)C(F)(F)C(F)(F)F)C(F)(F)F)C(F)(F)F` (centres undefined): the compound was classed as inactive in [1], in [2], in test [4], in test [5] and in test [6]. For the same compound, the values for the AC50 in [3] and in test [7] were 35.4 µM (active) and 31.8 µM (active), respectively.
`CCCCCCCCCC(=O)OCC`: the call in test [4] was inactive.
With `C=C1CC[C@H]2O[C@]2(C)CC[C@@H]2[C@@H]1CC2(C)C`, the half-maximal activity concentration (AC50) in test [4] is 65.4 µM (active).
For the compound `CC(C)Cc1ccc(C(C)C(=O)O)cc1` (centres undefined), the compound was called inactive in [10] and in test [8].
`O=C(O)C(F)(F)OC(F)(F)C(F)(F)OC(F)(F)C(F)(F)C(F)(F)C(F)(F)F`: the compound was called inactive in [1], in [2], in test [5], in test [6] and in test [7]. Besides, the AC50 in test [3] was 81.2 µM (active); in [4] it was 81.3 µM (active).
Take `O=S(=O)(O)C(F)(F)C(F)(F)OC(F)(F)C(F)(F)F`: the compound was called inactive in [1], in [2], in [3], in test [4], in test [5] and in test [6]. Further, the outcome in test [7] was inactive.
As for `CCOC(=O)C=Cc1ccccc1`, the call in test [4] was inactive.
As for `C=C(C)C(=O)OCCC(F)(F)C(F)(F)C(F)(F)C(F)(F)C(F)(F)C(F)(F)C(F)(F)C(F)(F)F`, the call in [1], in test [2], in test [3], in [4], in [5] and in test [6] was inactive. Further, the call in test [7] was inactive.
With `CC(=O)CCC=C(C)CCC=C(C)C`, the result in [4] was inactive.
